Assay results taken from the supplement of paper PMC10849652.
The full data set covers some 8,800 targets. This sample favours those with a hit. About 0.5% of all pairs of compound and target were hits. Unmarked numbers belong to inactive results.

Compound: CC1=C2C(=CC=C1)N=C(N(C2=O)C3=CC=CC=C3C)CN4C=NC5=C(N=CN=C54)N
Assay: log2 fold change, soluble protein after heating vs DMSO (PISA); higher = thermal stabilisation; K562 lysate, 10 uM; active = over 0.2 and 3.5 SD of the protein, either way, in both replicates (recomputed)
Outline: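 Soluble protein was defined as the supernatant remaining after 21,000xg for 90 min, following pooling of heated aliquots and adjustment to 0.5% NP-40 at 4°C. Before that, crude K562 extract at 1 mg/mL protein in PBS pH 7.4 with 1 mM MgCl2 was treated with 10 μM compound for 30 min and heated for 3 min across 48°C-58°C. Quantification used TMTpro 16plex LC-MS/MS with channel sums equalised, and values are log-two fold changes in thermal stability relative to solvent controls from duplicates.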

UniProt Q96B23, sequence (Q96B23 whole entry, looked up): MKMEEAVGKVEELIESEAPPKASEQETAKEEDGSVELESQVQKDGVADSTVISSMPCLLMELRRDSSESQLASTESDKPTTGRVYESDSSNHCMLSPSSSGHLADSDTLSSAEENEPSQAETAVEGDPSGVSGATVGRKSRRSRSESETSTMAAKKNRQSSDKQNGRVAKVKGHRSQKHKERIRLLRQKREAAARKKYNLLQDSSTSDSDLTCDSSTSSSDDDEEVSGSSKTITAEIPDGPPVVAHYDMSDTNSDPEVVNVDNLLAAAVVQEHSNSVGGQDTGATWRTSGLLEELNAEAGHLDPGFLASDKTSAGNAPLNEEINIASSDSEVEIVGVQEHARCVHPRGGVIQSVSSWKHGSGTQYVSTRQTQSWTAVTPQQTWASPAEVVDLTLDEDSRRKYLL
UniProt Q86WR0, sequence (Q86WR0 whole entry, looked up): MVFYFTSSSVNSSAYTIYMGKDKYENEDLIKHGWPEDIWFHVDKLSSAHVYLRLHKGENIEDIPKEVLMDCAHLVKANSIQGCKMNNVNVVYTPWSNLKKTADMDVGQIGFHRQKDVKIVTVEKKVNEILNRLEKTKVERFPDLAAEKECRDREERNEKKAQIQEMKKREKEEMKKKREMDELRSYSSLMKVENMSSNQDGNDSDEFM
UniProt Q9Y487, sequence (Q9Y487 whole entry, looked up): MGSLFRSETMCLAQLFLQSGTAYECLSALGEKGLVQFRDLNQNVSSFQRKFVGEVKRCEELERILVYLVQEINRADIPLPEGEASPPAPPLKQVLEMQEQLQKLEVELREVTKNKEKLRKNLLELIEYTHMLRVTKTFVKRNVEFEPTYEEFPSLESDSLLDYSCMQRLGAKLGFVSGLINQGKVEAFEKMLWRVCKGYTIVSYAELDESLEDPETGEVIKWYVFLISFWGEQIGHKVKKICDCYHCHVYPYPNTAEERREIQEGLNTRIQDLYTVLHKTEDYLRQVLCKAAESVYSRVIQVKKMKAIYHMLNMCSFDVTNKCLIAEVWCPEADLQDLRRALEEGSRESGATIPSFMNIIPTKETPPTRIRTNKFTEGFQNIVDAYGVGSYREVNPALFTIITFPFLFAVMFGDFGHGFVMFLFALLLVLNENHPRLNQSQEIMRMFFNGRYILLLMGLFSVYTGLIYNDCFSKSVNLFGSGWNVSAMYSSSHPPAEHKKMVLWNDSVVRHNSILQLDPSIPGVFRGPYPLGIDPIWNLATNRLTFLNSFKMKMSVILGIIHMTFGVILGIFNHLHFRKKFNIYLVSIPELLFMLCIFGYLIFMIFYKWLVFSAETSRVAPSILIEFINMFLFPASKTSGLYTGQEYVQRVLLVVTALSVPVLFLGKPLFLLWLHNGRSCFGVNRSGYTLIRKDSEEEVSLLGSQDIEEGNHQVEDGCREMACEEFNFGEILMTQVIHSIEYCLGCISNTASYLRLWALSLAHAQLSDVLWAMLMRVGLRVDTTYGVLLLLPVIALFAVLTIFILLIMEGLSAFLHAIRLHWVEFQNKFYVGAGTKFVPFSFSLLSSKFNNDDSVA
UniProt Q00535, sequence (Q00535 whole entry, looked up): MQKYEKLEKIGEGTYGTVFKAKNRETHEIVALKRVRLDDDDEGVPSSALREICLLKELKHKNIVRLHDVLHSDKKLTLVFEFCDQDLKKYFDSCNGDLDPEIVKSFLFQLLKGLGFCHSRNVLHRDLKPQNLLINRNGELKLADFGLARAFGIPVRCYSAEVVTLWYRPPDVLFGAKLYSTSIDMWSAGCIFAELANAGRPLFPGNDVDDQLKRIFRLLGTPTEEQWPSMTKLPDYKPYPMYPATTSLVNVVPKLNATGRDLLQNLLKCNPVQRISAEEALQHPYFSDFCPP
UniProt P21127, sequence (P21127 whole entry, looked up): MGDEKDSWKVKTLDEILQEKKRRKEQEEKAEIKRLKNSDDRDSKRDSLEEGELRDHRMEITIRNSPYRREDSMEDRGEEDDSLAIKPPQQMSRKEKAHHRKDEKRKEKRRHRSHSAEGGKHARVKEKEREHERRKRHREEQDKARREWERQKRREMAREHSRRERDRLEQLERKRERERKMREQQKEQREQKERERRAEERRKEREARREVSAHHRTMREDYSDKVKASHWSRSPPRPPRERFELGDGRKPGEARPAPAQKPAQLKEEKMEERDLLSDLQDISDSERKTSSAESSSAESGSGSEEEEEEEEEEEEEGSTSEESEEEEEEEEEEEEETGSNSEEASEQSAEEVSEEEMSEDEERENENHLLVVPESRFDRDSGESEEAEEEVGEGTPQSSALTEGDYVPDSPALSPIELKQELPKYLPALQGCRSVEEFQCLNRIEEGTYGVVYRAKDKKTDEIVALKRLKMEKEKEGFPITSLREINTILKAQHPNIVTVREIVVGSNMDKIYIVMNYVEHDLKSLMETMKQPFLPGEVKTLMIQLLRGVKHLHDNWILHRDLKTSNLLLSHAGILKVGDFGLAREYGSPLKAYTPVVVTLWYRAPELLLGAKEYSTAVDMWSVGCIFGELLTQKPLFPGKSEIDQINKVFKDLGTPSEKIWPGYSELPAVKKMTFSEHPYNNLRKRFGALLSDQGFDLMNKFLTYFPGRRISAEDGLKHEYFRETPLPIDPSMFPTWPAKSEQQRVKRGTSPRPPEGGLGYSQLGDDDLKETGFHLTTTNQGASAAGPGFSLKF
UniProt Q15059, sequence (Q15059 whole entry, looked up): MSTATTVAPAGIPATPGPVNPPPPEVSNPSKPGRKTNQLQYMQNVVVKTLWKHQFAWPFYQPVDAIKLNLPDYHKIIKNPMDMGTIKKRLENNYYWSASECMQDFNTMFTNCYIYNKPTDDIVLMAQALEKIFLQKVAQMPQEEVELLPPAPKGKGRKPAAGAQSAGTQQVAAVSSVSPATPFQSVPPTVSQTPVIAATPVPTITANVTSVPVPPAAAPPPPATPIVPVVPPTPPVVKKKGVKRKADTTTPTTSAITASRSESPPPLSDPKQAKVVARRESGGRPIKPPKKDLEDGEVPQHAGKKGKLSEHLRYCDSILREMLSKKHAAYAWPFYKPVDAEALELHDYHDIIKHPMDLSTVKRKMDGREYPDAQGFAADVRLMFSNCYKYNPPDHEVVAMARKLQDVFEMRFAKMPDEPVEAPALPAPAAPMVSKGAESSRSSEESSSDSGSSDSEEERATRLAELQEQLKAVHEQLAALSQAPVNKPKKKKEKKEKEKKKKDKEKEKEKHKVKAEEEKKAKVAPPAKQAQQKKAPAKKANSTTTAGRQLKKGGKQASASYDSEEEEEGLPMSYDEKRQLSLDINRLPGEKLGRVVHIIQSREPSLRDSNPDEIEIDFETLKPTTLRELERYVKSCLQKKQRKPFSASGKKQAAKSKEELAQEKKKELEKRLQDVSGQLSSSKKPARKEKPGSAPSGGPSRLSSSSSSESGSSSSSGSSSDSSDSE
UniProt Q9H257, sequence (Q9H257 whole entry, looked up): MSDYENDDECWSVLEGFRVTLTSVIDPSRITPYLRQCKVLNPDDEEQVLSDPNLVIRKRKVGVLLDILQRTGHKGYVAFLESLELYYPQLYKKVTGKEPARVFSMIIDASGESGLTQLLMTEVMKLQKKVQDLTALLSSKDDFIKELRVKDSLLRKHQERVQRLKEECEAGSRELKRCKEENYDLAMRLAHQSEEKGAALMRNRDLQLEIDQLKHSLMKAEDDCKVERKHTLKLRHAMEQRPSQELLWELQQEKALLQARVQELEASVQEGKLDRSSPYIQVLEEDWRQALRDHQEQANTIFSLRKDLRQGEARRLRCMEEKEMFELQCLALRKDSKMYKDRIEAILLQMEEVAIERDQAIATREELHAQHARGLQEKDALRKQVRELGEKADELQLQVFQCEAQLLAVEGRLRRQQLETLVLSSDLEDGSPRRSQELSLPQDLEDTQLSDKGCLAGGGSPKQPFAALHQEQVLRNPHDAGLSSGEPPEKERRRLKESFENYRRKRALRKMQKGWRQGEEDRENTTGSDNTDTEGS
UniProt Q8WYN0, sequence (Q8WYN0 whole entry, looked up): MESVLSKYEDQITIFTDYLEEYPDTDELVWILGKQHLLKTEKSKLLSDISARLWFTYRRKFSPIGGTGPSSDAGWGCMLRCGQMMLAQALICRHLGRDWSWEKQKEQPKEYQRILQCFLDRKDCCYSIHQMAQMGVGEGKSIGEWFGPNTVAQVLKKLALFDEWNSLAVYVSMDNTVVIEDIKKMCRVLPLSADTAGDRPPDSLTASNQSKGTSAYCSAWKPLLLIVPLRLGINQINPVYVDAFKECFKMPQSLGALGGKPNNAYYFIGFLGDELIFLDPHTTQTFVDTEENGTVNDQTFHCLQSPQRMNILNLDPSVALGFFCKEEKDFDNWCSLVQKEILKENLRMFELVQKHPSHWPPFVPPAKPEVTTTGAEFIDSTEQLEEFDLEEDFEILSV
UniProt Q5BKX5, sequence (Q5BKX5 whole entry, looked up): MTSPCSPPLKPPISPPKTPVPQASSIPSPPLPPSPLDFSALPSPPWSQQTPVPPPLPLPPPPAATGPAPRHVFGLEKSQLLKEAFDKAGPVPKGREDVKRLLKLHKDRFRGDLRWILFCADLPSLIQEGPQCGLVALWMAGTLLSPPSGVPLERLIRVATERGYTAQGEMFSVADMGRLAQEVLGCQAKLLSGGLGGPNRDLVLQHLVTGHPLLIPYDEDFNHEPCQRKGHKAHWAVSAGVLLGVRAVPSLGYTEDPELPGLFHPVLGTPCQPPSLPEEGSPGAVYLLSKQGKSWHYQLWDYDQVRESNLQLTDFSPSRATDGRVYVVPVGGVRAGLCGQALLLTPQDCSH
UniProt P55211, sequence (P55211 whole entry, looked up): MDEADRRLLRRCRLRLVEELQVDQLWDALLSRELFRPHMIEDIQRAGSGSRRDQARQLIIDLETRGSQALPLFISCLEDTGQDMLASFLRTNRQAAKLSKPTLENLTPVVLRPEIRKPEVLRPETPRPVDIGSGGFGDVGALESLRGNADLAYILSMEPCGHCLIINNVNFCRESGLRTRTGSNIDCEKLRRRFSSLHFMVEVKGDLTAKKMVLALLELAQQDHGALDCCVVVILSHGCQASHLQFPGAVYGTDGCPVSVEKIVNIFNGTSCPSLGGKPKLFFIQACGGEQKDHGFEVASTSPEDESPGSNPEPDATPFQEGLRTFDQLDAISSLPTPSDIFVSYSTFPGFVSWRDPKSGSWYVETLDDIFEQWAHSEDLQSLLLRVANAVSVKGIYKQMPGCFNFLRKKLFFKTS

Row | Target | log2 fold change
1 | ATP6V0A2 (UniProt Q9Y487) | 0.026
2 | CASP9 (UniProt P55211) | 0.019
3 | CCDC25 (UniProt Q86WR0) | 0.023
4 | ATP5PF isoform 2 (UniProt P18859) | -0.05
5 | ATG4A (UniProt Q8WYN0) | 0.068
6 | CARD9 (UniProt Q9H257) | 0.023
7 | CAMKK2 (UniProt Q96RR4) | 0.072
8 | CDC25C (UniProt P30307) | 0.023
9 | CHCHD2 (UniProt Q9Y6H1) | -0.015
10 | CASP3 (UniProt P42574) | 0.039
11 | CDK5 (UniProt Q00535) | -0.021
12 | CARS isoform 3 (UniProt P49589) | 0.007
13 | C18orf25 isoform 2 (UniProt Q96B23) | 0.008
14 | BRD3 (UniProt Q15059) | 0.112
15 | CDK11B (UniProt P21127) | 0.005
16 | CAPN15 (UniProt O75808) | -0.017
17 | CASP6 (UniProt P55212) | 0.015
18 | CDK2 (UniProt P24941) | -0.039
19 | CHAF1A (UniProt Q13111) | 0.041
20 | BOLA2 (UniProt Q9H3K6) | -0.019
21 | ATG7 (UniProt O95352) | 0.028
22 | BORCS5 (UniProt Q969J3) | -0.015
23 | C19orf54 (UniProt Q5BKX5) | -0.007
